Compounds with a hit are over-represented: about 2.3% of the library has one in this group of screens.
mut p53 react: re-activators of the mutant p53 pathway. activation, % at 9.98 µM. SW480 PUMA-promoter luciferase, p53 mutant reactivation. 1.5% of 28,000 active; in the data active means activation above about 52%
ID4 SMM: ID4 (human) binding; small molecule microarray, Flag-ID4 binding, fluorescence F/B; calls only; 1.2% of 31,000 active; AID 624137; call rule not given here;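 further: a binder raises fluorescence above local background on the spot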
Target sequence (P47928 whole entry, looked up): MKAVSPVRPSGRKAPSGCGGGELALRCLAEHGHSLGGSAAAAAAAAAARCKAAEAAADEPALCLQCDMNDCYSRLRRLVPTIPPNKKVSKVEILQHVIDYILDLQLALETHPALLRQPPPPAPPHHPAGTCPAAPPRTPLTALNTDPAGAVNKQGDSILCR
Starred values were filed as active, the others as inactive; i = inactive; ? = inconclusive; . = not tested or not shown; + = active, no number.

SMILES | mut p53 react | ID4 SMM
CCc1cccc(C)c1NC(=O)CSc1nc2sc3c(c2c(=O)n1C)CCC(C)C3 (centres undefined) | -29 | i
O=C(CN1C(=O)CNC1=O)Nc1cccc2ccccc12 | 3 | i
COc1cc(OC)cc(C(=O)NCc2nc(-c3ccccc3)no2)c1 | -2 | i
CN(C)c1nc(N)nc(CSc2ncc(Cl)cc2Cl)n1 | 62* | i
O=C(CSc1ncnc2scc(-c3ccc(Cl)cc3)c12)Nc1ccc2c(c1)OCCO2 | -20 | i
COc1cccc(NC(=O)CCc2nc(-c3ccccc3Cl)no2)c1 | -1 | i
C[C@H](CO)N1C[C@H](C)[C@H](CN(C)C(=O)Nc2ccccc2)Oc2ncc(/C=C/c3ccccc3)cc2C1=O | 0 | +
Cc1ccc2ccc(C(Nc3ccccn3)c3c(F)cccc3Cl)c(O)c2n1 (centres undefined) | -17 | i
COc1ccc2nc(/N=C(/N)NC(=O)N3c4ccccc4Sc4ccccc43)nc(C)c2c1 | -5 | i
C[C@H](CO)N1C[C@H](C)[C@@H](CN(C)C(=O)Nc2ccccc2)Oc2ccc(NC(=O)Cn3cnnn3)cc2CC1=O | 8 | +
COc1ccccc1C(=O)n1nc(-c2ccccc2)nc1NCc1ccco1 | 23 | i
O=C1CC(c2ccc(O)cc2)Oc2ccccc21 (centres undefined) | 39 | i
COC(=O)c1c(NC(=O)COc2ccc(Cl)c(C)c2)sc2c1CCC2 | 10 | i
COc1ccccc1NC(=O)c1c(NC(=O)COc2ccccc2)sc(C)c1C | -11 | i
C[C@@H]1CN([C@@H](C)CO)C(=O)c2cc(NS(C)(=O)=O)ccc2O[C@@H](C)CCCCO[C@H]1CN(C)S(=O)(=O)c1cccs1 | 0 | +
Cc1ccc(N(Cc2cc3ccccc3[nH]c2=O)C(=O)c2cccnc2)cc1 | 5 | i
Cc1ccc(C(=O)Nc2ccccc2C(=O)N2CCN(c3ccccc3)CC2)cc1S(=O)(=O)N1CCCCC1 | -1 | i
O=C(CC1(O)C(=O)Nc2ccccc21)c1ccc(NC(=O)C2CC2)cc1 (centres undefined) | ? | i
Cc1c(NC(=O)CN(c2cccc(Cl)c2Cl)S(C)(=O)=O)cccc1[N+](=O)[O-] | -4 | i
COc1ccc(NC(=O)COc2c(Cl)c(C)c(Cl)c(C)c2Cl)c([N+](=O)[O-])c1 | 17 | i
O=C(CSc1nc(O)cc(=O)n1-c1ccccc1)Nc1ccccc1Cl | -5 | i
Cc1nn2c(-c3cccc(NC(=O)CSc4nc5ccccc5o4)c3)nnc2c2ccccc12 | 74* | i
COc1ccc(NC(=O)C(C)N(c2ccc(C)c(C)c2)S(C)(=O)=O)cc1 (centres undefined) | 7 | i
CNC[C@@H]1Oc2ccc(NC(=O)Cc3ccccc3)cc2CC(=O)N([C@H](C)CO)C[C@@H]1C | 8 | i
O=C(COc1ccc2ccccc2c1Br)NCc1ccccn1 | 96* | i
SMILES | mut p53 react | ID4 SMM
COc1cc(OC)cc(-c2nnc(SCC(=O)Nc3ccccc3)o2)c1 | 102* | i
Cc1cc2nc(-c3cccc(NC(=O)COc4ccc(Br)cc4)c3C)oc2cc1C | -11 | i
C[C@@H]1CN([C@@H](C)CO)S(=O)(=O)c2ccc(-c3cccc(C(=O)N(C)C)c3)cc2O[C@H]1CN(C)C(=O)Nc1ccc(F)cc1 | 5 | .
CC(=O)Oc1ccc(NC(=O)COc2cccc(C)c2C)c(C(=O)O)c1 | -6 | i
Cc1[nH]c2ccccc2c1C(=O)CSc1ncn[nH]1 | 5 | i
CCc1cccc(OCC(=O)Nc2ccc(OC)cc2[N+](=O)[O-])c1 | 91* | i
Cc1ccc(OCC(=O)Nc2nc(C)cc(C)n2)cc1 | 8 | i
O=C(COc1ccc(Br)cc1)Nc1cccc(-c2nc3ccccc3o2)c1 | 74* | i
CC(=O)c1cccc(N(CC(=O)Nc2c(C)cccc2C)S(C)(=O)=O)c1 | 1 | i
C[C@@H]1CCCCO[C@@H](CN(C)C(=O)Nc2ccccc2)[C@H](C)CN([C@H](C)CO)C(=O)c2cc(NC(=O)Nc3ccccc3)ccc2O1 | -39 | +
C/C=C/c1cnc2c(c1)C(=O)N([C@@H](C)CO)C[C@@H](C)[C@@H](CN(C)C(=O)Nc1cccc(OC)c1)O2 | 3 | .
O=C(Nc1ccccc1C(=O)O)c1ccc(Br)c(S(=O)(=O)N2CCOCC2)c1 | 13 | +
O=C(COc1ccc(Br)cc1)Nc1ccc2oc(-c3ccc(F)cc3)nc2c1 | 69* | i
O=C(CSc1nnc(-c2ccc(Cl)cc2)o1)Nc1ccc(I)cc1 | 24 | i
CC(C)NS(=O)(=O)c1ccc(OCC(=O)N2CCOCC2)cc1 | -6 | i
COc1ccc(OC)c(NC(=O)c2ccc(Cl)c(S(=O)(=O)Nc3ccc(C)cc3)c2)c1 | -3 | i
O=C(CC1(O)C(=O)N(Cc2ccccc2)c2ccc(Cl)cc21)c1ccncc1 (centres undefined) | -4 | i
COc1cccc(NC(=O)CNC(=O)c2ccccc2)c1 | 57* | i
C[C@H](CO)N1C[C@H](C)[C@H](CN(C)C)Oc2cc(-c3ccncc3)ccc2S1(=O)=O | 9 | .
CNC[C@H]1Oc2ncc(C3=CCCC3)cc2C(=O)N([C@H](C)CO)C[C@H]1C | 1 | +
CNC[C@@H]1Oc2ccc(NS(=O)(=O)c3cccs3)cc2CC(=O)N([C@H](C)CO)C[C@H]1C | -3 | +

Assay outcomes deposited in PubChem by Broad Institute.
